Experimental data published in the supplement of paper PMC10849652.
Of roughly 7,900 targets only a part is listed; those with a hit were picked by preference. About 0.6% of all pairs of compound and target were hits.

What was measured:
Experiment in all cases: log2 fold change, soluble protein after heating vs DMSO (PISA); higher = thermal stabilisation; K562 cells, 10 uM, 30 min; active = over 0.2 and 3.5 SD of the protein, either way, in both replicates (recomputed)
[1] = compound: CN1CCN(CCOc2cc(OC3CCOCC3)c3c(Nc4c(Cl)ccc5c4OCO5)ncnc3c2)CC1 [saracatinib]
In short: (§1)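 K562 cells (2×10^6 cells/mL) were treated with 10 μM compound for 30 min, and aliquots were heated for 3 min over 48°C-58°C. Pooled aliquots were extracted in PBS with 0.5% NP-40 at 4°C, and the supernatant after 21,000xg for 90 min was measured by TMTpro 16plex LC-MS/MS with channel sums equalised. Reported thermal stability, relative to control samples and from duplicates, is a log2 fold change.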

[2] = compound: CN1CCN(c2nc(C3=C(c4c[nH]c5ccccc45)C(=O)NC3=O)c3ccccc3n2)CC1 [sotrastaurin]
In short: as §1

[3] = compound: CN1CC[C@H](c2c(O)cc(O)c3c(=O)cc(-c4ccccc4Cl)oc23)[C@H](O)C1 [alvocidib]
In short: as §1

[4] = compound: CN1CCc2c(c3ccccc3n2Cc2ccc(C(=O)NO)cc2)C1 [Tubastatin A]
In short: as §1

[5] = compound: CNC(=O)C1=CC=CC=C1NC2=NC(=NC=C2Cl)NC3=C(C=C(C=C3)N4CCOCC4)OC
In short: as §1

[6] = compound: CNC(=O)c1ccc(Nc2ncc(C(F)(F)F)c(NCc3nccnc3N(C)S(C)(=O)=O)n2)cc1 [defactinib]
In short: as §1

[7] = compound: CNCc1ccc(-c2[nH]c3cc(F)cc4c3c2CCNC4=O)cc1 [rucaparib]
In short: as §1

[8] = compound: CNc1nc(-c2ccc3c(N)n[nH]c3c2)cc(N2C[C@@H](C(=O)NC3CCCCC3)CC[C@H]2C)n1
In short: as §1

[9] = compound: COC(=O)N[C@@H](C)CNc1nccc(-c2cn(C(C)C)nc2-c2cc(Cl)cc(NS(C)(=O)=O)c2F)n1 [encorafenib]
In short: as §1

[10] = compound: COC(=O)[C@H](CCSC)NC(=O)C1=C(C=C(C=C1)NC[C@H](CS)N)C2=CC=CC=C2
In short: as §1

[11] = compound: COC1=CC=C(C=C1)CN2C=CC3=C2C=C(C=C3)C(=O)NO
In short: as §1

[12] = compound: CON(C)C(=O)N1N=C(c2cc(F)ccc2F)S[C@@]1(CCCN)c1ccccc1 [filanesib]
In short: as §1

[13] = compound: CO[C@H]1C[C@@H]2CC[C@@H](C)[C@@](O)(O2)C(=O)C(=O)N2CCCC[C@H]2C(=O)O[C@H]([C@H](C)C[C@@H]2CC[C@H](n3cnnn3)[C@H](OC)C2)CC(=O)[C@H](C)/C=C(\C)[C@@H](O)[C@@H](OC)C(=O)[C@H](C)C[C@H](C)/C=C/C=C/C=C/1C [zotarolimus]
In short: as §1

[14] = compound: COc1cc(C(=O)O)ccc1NC(=O)[C@@H]1N[C@@H](CC(C)(C)C)[C@](C#N)(c2ccc(Cl)cc2F)[C@H]1c1cccc(Cl)c1F [idasanutlin]
In short: as §1

[15] = compound: COc1cc(Nc2ncc3c(n2)-c2ccc(Cl)cc2C(c2c(F)cccc2OC)=NC3)ccc1C(=O)O [alisertib]
In short: as §1

[16] = compound: COc1cc2nc(-c3cc(F)ccc3O)nc(N[C@@H]3CNC[C@H]3C(C)(C)O)c2cc1OC
In short: as §1

[17] = compound: COc1cc2ncnc(Nc3ccc(F)c(Cl)c3)c2cc1OCCCN1CCOCC1 [gefitinib]
In short: as §1

[18] = compound: COc1cccc2cc(-c3nc([C@H]4CC[C@H](C(=O)O)CC4)n4ncnc(N)c34)[nH]c12
In short: as §1

[19] = compound: CS(=O)(=O)CCNCc1ccc(-c2ccc3ncnc(Nc4ccc(OCc5cccc(F)c5)c(Cl)c4)c3c2)o1 [lapatinib]
In short: as §1

[20] = compound: CS(=O)(=O)N1CCN(Cc2cc3nc(-c4cccc5[nH]ncc45)nc(N4CCOCC4)c3s2)CC1 [pictilisib]
In short: as §1

Measured: log2 fold change

SMARCAD1 isoform 2 (UniProt Q9H4L7)
inactive: [1] -0.086 | [2] -0.043 | [3] -0.243 | [4] 0.053 | [5] 0.016 | [6] -0.099 | [7] -0.056 | [8] 0.035 | [9] 0.029 | [10] -0.023 | [11] 0.027 | [12] -0.098 | [13] 0.028 | [14] -0.073 | [15] -0.026 | [16] 0.06 | [17] -0.062 | [18] -0.004 | [19] 0.026 | [20] 0.07

SPART (UniProt Q8N0X7)
Chain of UniProt Q8N0X7 (Q8N0X7 whole entry, looked up): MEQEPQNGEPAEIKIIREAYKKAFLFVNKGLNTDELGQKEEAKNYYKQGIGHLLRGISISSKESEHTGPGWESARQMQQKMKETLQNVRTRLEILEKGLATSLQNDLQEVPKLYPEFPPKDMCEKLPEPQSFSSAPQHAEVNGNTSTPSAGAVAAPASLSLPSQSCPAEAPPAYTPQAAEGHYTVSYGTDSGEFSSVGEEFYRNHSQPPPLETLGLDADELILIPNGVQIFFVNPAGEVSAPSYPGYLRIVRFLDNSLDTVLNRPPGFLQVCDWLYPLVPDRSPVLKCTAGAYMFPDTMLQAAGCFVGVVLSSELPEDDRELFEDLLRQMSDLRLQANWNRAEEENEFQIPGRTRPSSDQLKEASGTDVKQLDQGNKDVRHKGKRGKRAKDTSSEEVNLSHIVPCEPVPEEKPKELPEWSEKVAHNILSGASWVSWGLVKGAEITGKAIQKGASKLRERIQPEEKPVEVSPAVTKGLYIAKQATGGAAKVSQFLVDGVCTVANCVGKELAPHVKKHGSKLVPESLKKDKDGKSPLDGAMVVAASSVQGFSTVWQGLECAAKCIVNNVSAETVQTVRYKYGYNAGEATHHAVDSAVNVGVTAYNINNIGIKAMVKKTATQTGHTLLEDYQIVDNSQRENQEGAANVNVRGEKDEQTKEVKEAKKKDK
inactive: [1] -0.03 | [2] -0.011 | [3] -0.063 | [4] -0.05 | [5] 0.001 | [6] -0.109 | [7] -0.02 | [8] -0.032 | [9] 0.027 | [10] -0.014 | [11] -0.073 | [12] 0.011 | [13] 0.02 | [14] 0.03 | [15] -0.009 | [16] 0.067 | [17] 0.054 | [18] -0.028 | [19] -0.015 | [20] 0.05

SRSF2 (UniProt Q01130)
inactive: [1] -0.008 | [2] 0.089 | [3] 0.218 | [4] -0.034 | [5] -0.1 | [6] 0.052 | [7] 0.078 | [8] -0.001 | [9] -0.013 | [10] 0.076 | [11] -0.071 | [12] 0.118 | [13] 0 | [14] 0.123 | [15] -0.076 | [16] -0.003 | [17] 0.038 | [18] 0.024 | [19] 0.039 | [20] 0.027

SPECC1 (UniProt Q5M775)
active: [11] -0.357 | [18] 0.309
inactive: [1] -0.171 | [2] 0.093 | [3] 0.06 | [4] -0.024 | [5] -0.069 | [6] 0 | [7] 0.091 | [8] -0.104 | [9] -0.015 | [10] -0.062 | [12] 0.064 | [13] 0.038 | [14] -0.111 | [15] -0.019 | [16] -0.014 | [17] 0.028 | [19] -0.006 | [20] 0.08

SLC25A38 (UniProt Q96DW6)
inactive: [1] 0.076 | [2] -0.027 | [3] -0.117 | [4] -0.035 | [5] -0.015 | [6] 0.046 | [7] -0.002 | [8] 0.026 | [9] 0.016 | [10] -0.057 | [11] -0.013 | [12] -0.01 | [13] -0.029 | [14] -0.069 | [15] -0.049 | [16] 0.039 | [17] 0.013 | [19] -0.02 | [20] 0.04
active: [18] 0.447

STK11IP (UniProt Q8N1F8)
inactive: [1] 0.001 | [2] -0.138 | [3] -0.184 | [4] 0.084 | [5] 0.097 | [6] -0.074 | [7] 0.1 | [8] -0.039 | [9] 0.265 | [10] 0.007 | [11] -0.029 | [12] 0.042 | [13] 0.195 | [14] 0.044 | [15] -0.131 | [16] -0.172 | [17] -0.072 | [18] -0.139 | [19] -0.088 | [20] 0.117

SNRPD3 (UniProt P62318)
inactive: [1] 0.004 | [2] 0.068 | [3] 0.069 | [4] -0.097 | [5] 0.038 | [6] 0.137 | [7] 0.017 | [8] -0.098 | [9] -0.027 | [10] -0.003 | [11] -0.169 | [12] 0.152 | [13] -0.051 | [14] 0.025 | [15] -0.132 | [16] 0.039 | [17] -0.019 | [18] 0.023 | [19] 0.028 | [20] 0.064

STK4 (UniProt Q13043)
Chain of UniProt Q13043 (Q13043 whole entry, looked up): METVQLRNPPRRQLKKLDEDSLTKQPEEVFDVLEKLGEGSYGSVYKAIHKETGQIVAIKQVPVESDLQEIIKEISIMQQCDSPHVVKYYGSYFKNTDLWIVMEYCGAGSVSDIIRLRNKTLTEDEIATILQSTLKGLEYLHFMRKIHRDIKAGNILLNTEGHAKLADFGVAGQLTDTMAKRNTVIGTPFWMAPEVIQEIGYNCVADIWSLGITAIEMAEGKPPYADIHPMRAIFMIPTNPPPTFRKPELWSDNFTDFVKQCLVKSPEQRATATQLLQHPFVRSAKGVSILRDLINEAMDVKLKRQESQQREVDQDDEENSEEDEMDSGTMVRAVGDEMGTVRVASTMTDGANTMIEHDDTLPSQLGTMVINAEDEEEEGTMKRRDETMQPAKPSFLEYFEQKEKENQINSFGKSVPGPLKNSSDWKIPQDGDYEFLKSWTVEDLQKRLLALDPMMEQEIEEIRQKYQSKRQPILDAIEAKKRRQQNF
inactive: [1] 0.006 | [2] 0.029 | [3] -0.01 | [4] 0.039 | [5] 0.01 | [6] -0.002 | [7] -0.008 | [8] 0.012 | [9] 0.077 | [10] -0.003 | [11] -0.031 | [12] -0.034 | [13] -0.025 | [14] 0.01 | [15] -0.047 | [16] 0.099 | [17] -0.007 | [18] 0.015 | [19] -0.036 | [20] 0.02

TIAL1 isoform 2 (UniProt Q01085)
inactive: [1] 0.015 | [2] 0.025 | [3] 0.036 | [4] -0.052 | [5] -0.019 | [6] 0.077 | [7] 0.066 | [8] -0.042 | [9] -0.034 | [10] -0.014 | [11] 0.033 | [12] 0.037 | [13] -0.016 | [14] 0.026 | [15] -0.064 | [16] 0.076 | [17] -0.007 | [18] 0.02 | [19] 0.029 | [20] 0.01

STAT6 (UniProt P42226)
inactive: [1] 0.087 | [2] 0.115 | [3] -0.153 | [4] 0.101 | [5] 0.029 | [6] -0.121 | [7] 0.076 | [8] 0.201 | [9] 0.189 | [10] -0.168 | [11] 0.019 | [12] 0.091 | [13] 0.055 | [14] 0.102 | [15] 0.094 | [16] 0.002 | [17] 0.014 | [18] 0.155 | [19] -0.016 | [20] -0.13

TECR (UniProt Q9NZ01)
inactive: [1] -0.018 | [2] -0.007 | [3] -0.02 | [4] -0.035 | [5] -0.07 | [6] -0.022 | [7] 0.03 | [8] -0.017 | [9] 0.045 | [10] -0.028 | [11] -0.031 | [12] -0.169 | [13] -0.041 | [14] -0.111 | [15] -0.028 | [16] -0.102 | [17] -0.027 | [18] 0.034 | [19] -0.012 | [20] -0.102

SMCHD1 (UniProt A6NHR9)
Chain of UniProt A6NHR9 (A6NHR9 whole entry, looked up): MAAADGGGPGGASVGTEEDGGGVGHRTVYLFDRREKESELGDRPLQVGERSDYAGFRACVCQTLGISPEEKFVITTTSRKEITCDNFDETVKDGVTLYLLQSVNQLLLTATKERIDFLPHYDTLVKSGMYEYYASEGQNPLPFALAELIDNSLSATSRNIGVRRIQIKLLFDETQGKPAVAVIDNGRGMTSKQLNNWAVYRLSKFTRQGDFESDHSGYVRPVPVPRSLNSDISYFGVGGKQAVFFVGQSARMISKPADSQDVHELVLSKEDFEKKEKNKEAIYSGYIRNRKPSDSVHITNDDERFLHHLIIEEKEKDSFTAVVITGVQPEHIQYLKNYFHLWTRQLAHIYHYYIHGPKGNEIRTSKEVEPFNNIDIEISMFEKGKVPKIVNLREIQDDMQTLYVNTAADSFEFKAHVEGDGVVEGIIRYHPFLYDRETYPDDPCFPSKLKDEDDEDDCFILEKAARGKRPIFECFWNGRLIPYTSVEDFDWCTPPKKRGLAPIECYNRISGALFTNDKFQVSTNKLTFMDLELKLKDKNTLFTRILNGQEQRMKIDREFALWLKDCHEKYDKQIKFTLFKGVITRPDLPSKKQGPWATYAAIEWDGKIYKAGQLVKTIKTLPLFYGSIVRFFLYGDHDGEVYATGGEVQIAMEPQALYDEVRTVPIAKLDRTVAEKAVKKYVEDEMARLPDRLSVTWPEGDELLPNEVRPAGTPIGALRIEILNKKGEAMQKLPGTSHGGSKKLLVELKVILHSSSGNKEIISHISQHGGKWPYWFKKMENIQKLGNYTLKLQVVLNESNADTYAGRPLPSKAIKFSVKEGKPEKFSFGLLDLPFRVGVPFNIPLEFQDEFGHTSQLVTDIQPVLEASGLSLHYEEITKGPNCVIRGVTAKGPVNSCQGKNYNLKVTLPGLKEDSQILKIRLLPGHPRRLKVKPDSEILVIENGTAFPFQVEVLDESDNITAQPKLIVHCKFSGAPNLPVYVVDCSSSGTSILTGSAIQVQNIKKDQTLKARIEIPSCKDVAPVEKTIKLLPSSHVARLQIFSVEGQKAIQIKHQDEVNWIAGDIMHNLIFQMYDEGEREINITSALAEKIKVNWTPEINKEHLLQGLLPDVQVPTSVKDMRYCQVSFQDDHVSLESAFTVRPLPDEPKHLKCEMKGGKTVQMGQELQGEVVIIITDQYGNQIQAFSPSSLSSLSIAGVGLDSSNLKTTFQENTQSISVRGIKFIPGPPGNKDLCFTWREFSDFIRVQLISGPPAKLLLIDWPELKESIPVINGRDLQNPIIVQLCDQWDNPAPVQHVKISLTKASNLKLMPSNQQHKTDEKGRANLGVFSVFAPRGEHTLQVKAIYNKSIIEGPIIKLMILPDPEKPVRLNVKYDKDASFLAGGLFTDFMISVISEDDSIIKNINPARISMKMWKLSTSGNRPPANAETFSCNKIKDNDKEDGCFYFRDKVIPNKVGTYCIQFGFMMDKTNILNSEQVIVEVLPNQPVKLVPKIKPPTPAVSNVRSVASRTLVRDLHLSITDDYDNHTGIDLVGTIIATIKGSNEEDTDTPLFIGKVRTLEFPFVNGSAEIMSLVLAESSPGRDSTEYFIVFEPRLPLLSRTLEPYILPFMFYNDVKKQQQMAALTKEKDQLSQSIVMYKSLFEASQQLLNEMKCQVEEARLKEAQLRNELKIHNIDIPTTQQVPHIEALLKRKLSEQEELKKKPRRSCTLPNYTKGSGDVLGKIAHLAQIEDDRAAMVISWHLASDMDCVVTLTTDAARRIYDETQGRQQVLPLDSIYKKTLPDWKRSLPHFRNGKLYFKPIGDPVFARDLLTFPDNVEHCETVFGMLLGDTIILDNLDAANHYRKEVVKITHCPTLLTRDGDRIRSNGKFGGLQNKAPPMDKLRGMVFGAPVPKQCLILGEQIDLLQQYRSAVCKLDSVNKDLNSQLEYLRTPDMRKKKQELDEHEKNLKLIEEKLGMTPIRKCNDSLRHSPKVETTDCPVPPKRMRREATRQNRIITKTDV
inactive: [1] -0.238 | [2] -0.084 | [3] -0.492 | [4] 0.002 | [5] -0.028 | [6] -0.45 | [7] 0.183 | [8] 0.075 | [9] 0.188 | [10] -0.088 | [11] 0.043 | [12] 0.008 | [13] 0.123 | [14] 0.062 | [15] -0.005 | [16] -0.179 | [17] -0.078 | [18] -0.096 | [19] 0.002 | [20] 0.035

TBCD (UniProt Q9BTW9)
Chain of UniProt Q9BTW9 (Q9BTW9 whole entry, looked up): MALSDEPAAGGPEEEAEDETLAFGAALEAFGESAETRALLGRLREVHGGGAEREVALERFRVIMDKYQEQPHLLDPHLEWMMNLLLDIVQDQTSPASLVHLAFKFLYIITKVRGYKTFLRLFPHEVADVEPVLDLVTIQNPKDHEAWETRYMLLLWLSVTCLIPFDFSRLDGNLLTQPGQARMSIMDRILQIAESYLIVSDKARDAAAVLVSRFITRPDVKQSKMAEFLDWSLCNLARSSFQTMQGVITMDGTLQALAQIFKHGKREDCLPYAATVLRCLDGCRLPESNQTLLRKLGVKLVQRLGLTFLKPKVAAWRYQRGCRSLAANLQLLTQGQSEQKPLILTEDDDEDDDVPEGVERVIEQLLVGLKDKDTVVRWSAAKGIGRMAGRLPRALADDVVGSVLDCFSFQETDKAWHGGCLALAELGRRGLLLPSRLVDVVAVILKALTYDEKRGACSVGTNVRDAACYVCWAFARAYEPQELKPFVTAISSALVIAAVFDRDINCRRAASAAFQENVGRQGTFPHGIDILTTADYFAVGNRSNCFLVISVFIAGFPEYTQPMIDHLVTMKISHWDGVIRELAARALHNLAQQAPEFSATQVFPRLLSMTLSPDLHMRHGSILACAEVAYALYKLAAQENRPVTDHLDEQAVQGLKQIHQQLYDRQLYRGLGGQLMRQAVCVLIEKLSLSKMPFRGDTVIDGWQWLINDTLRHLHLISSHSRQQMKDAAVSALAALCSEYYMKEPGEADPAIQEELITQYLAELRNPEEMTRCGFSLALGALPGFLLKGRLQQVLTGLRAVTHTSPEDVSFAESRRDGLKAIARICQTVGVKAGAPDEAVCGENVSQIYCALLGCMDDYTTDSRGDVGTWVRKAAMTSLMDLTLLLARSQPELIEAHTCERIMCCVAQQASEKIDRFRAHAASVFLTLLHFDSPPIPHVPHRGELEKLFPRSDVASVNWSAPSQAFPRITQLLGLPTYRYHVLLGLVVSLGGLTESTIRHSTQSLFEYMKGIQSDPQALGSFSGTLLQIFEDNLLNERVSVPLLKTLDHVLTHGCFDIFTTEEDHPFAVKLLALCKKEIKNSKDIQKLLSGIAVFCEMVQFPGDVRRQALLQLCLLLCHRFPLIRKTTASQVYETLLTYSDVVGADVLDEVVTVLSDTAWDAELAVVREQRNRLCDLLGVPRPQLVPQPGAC
inactive: [1] 0.003 | [2] -0.056 | [3] -0.096 | [4] 0.05 | [5] -0.016 | [6] -0.056 | [7] 0 | [8] -0.031 | [9] 0.018 | [10] -0.007 | [11] -0.017 | [12] -0.063 | [13] 0.049 | [14] -0.091 | [15] -0.078 | [16] -0.006 | [17] 0.022 | [18] 0.023 | [19] -0.024 | [20] 0.04

TBC1D23 (UniProt Q9NUY8)
inactive: [1] -0.023 | [2] -0.073 | [3] -0.053 | [4] 0.043 | [5] -0.027 | [6] -0.109 | [7] -0.038 | [8] -0.074 | [9] 0.079 | [10] -0.047 | [11] 0.07 | [12] -0.184 | [13] -0.002 | [14] 0.068 | [15] 0.023 | [16] -0.19 | [17] -0.058 | [18] 0.021 | [19] -0.053 | [20] -0.067

TBC1D15 isoform 3 (UniProt Q8TC07)
Chain of UniProt Q8TC07 (Q8TC07 whole entry, looked up): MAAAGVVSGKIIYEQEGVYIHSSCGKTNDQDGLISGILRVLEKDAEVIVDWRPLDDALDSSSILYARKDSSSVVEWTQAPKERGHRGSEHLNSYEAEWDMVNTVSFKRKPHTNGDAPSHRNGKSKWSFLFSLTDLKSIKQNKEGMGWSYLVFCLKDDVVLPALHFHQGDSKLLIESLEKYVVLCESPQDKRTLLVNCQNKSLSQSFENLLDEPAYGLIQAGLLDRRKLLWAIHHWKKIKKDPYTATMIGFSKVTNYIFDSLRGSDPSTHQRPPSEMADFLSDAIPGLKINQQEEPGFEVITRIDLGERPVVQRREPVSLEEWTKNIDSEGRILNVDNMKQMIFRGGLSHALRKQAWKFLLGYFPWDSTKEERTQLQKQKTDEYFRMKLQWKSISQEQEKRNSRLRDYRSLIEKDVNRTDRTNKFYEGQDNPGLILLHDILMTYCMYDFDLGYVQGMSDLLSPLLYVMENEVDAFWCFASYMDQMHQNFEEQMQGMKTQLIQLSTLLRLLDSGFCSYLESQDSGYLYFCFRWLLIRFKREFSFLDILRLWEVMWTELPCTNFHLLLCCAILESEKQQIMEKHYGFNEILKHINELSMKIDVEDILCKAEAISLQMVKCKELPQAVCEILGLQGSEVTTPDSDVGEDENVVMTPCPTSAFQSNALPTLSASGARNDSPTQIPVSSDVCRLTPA
inactive: [1] -0.01 | [2] -0.117 | [3] -0.054 | [4] -0.011 | [5] -0.014 | [6] -0.09 | [7] 0.059 | [8] -0.012 | [9] 0.068 | [10] -0.003 | [11] -0.063 | [12] 0 | [13] 0.039 | [14] -0.058 | [15] -0.052 | [16] -0.065 | [17] 0.015 | [18] -0.06 | [19] 0.032 | [20] -0.009

SLC6A6 (UniProt P31641)
inactive: [1] -0.011 | [2] 0.041 | [3] -0.031 | [4] -0.143 | [5] -0.029 | [6] -0.051 | [7] 0.065 | [8] -0.061 | [9] -0.051 | [10] -0.009 | [11] -0.1 | [12] -0.013 | [13] -0.017 | [14] -0.066 | [15] -0.031 | [16] -0.066 | [17] -0.044 | [18] 0.041 | [19] -0.012 | [20] 0.072
